According to PubChem BioAssay AID1159580 (chemical genetic matrix, 2015):
“And” between values parts separate entries of the source, which are not always exact repeats. Equal values may be shown once. The whole screen tested about 5,500 compounds, of which about 2,000 (36%) were called active. About 18% were inconclusive and are not listed. Rule as the data show it: active = normalized growth mostly below about 0.91 (no sharp cut-off); inconclusive = no clear call, values can overlap the other calls; inactive = mostly above about 0.92. Some of the results follow.

Test: chemical genetic growth profiling, strain panel (AID 1159580);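 also: tested at 20 µM; growth read once vehicle control cultures reached saturation at 30 °C; 1 = growth at the plate median or of vehicle wells; lower values mean less growth of the strain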
Conditions: growth OD
[1] = S. cerevisiae deletion strains, locus YBR021W, strain FUR4, stronger effect = lower value
[2] = S. cerevisiae deletion strains, locus YBR229C, strain ROT2, stronger effect = lower value
[3] = S. cerevisiae deletion strains, locus YCL029C, strain bik1, stronger effect = lower value
[4] = S. cerevisiae deletion strains, locus YDL035C, strain GPR1, stronger effect = lower value
[5] = S. cerevisiae deletion strains, locus YDL074C, strain BRE1, stronger effect = lower value
[6] = S. cerevisiae deletion strains, locus YDL101C, strain DUN1, stronger effect = lower value
[7] = S. cerevisiae deletion strains, locus YDL185W, strain tfp1, stronger effect = lower value
[8] = S. cerevisiae deletion strains, locus YDL192W, strain arf1, stronger effect = lower value
[9] = S. cerevisiae deletion strains, locus YDR101C, strain arx1, stronger effect = lower value
[10] = S. cerevisiae deletion strains, locus YDR162C, strain NBP2, stronger effect = lower value
[11] = S. cerevisiae deletion strains, locus YDR318W, strain mcm21, stronger effect = lower value
[12] = S. cerevisiae deletion strains, locus YDR388W, stronger effect = lower value
[13] = S. cerevisiae deletion strains, locus YDR502C, strain sam2, stronger effect = lower value
[14] = S. cerevisiae deletion strains, locus YER110C, stronger effect = lower value
[15] = S. cerevisiae deletion strains, locus YER155C, strain BEM2, stronger effect = lower value
[16] = S. cerevisiae deletion strains, locus YER167W, strain BCK2, stronger effect = lower value
[17] = S. cerevisiae deletion strains, locus YGL078C, strain dbp3, stronger effect = lower value
[18] = S. cerevisiae deletion strains, locus YGL086W, strain mad1, stronger effect = lower value
[19] = S. cerevisiae deletion strains, locus YGL248W, strain PDE1, stronger effect = lower value
[20] = S. cerevisiae deletion strains, locus YGR135W, strain pre9, stronger effect = lower value
[21] = S. cerevisiae deletion strains, locus YGR252W, strain gcn5, stronger effect = lower value
[22] = S. cerevisiae deletion strains, locus YHR030C, strain SLT2, stronger effect = lower value
[23] = S. cerevisiae deletion strains, locus YHR079C, strain IRE1 (second series), stronger effect = lower value
[24] = S. cerevisiae deletion strains, locus YHR079C, strain IRE1, stronger effect = lower value
[25] = S. cerevisiae deletion strains, locus YHR094C, strain hxt1, stronger effect = lower value
[26] = S. cerevisiae deletion strains, locus YHR129C, strain ARP1, stronger effect = lower value
[27] = S. cerevisiae deletion strains, locus YHR200W, strain rpn10, stronger effect = lower value
[28] = S. cerevisiae deletion strains, locus YIL066C, strain RNR3, stronger effect = lower value
[29] = S. cerevisiae deletion strains, locus YIL073C, strain SPO22, stronger effect = lower value
[30] = S. cerevisiae deletion strains, locus YIL125W, strain kgd1, stronger effect = lower value
[31] = S. cerevisiae deletion strains, locus YIR030C, strain dcg1, stronger effect = lower value
[32] = S. cerevisiae deletion strains, locus YJL095W, strain BCK1, stronger effect = lower value
[33] = S. cerevisiae deletion strains, locus YJL134W, strain LCB3, stronger effect = lower value
[34] = S. cerevisiae deletion strains, locus YJL168C, strain set2, stronger effect = lower value
[35] = S. cerevisiae deletion strains, locus YJL187C, strain SWE1 (second series), stronger effect = lower value
[36] = S. cerevisiae deletion strains, locus YJR066W, strain TOR1, stronger effect = lower value
[37] = S. cerevisiae deletion strains, locus YKL009W, strain mrt4, stronger effect = lower value
[38] = S. cerevisiae deletion strains, locus YKL068W, stronger effect = lower value
[39] = S. cerevisiae deletion strains, locus YKL085W, strain MDH1 (second series), stronger effect = lower value
[40] = S. cerevisiae deletion strains, locus YKL085W, strain MDH1, stronger effect = lower value
[41] = S. cerevisiae deletion strains, locus YKR001C, strain vps1, stronger effect = lower value
[42] = S. cerevisiae deletion strains, locus YLR039C, strain RIC1, stronger effect = lower value
[43] = S. cerevisiae deletion strains, locus YLR058C, strain SHM2, stronger effect = lower value
[44] = S. cerevisiae deletion strains, locus YLR102C, strain apc9, stronger effect = lower value
[45] = S. cerevisiae deletion strains, locus YLR113W, strain HOG1, stronger effect = lower value
[46] = S. cerevisiae deletion strains, locus YLR268W, strain sec22, stronger effect = lower value
[47] = S. cerevisiae deletion strains, locus YLR330W, strain CHS5, stronger effect = lower value
[48] = S. cerevisiae deletion strains, locus YLR371W, strain rom2, stronger effect = lower value
[49] = S. cerevisiae deletion strains, locus YLR418C, strain cdc73, stronger effect = lower value
[50] = S. cerevisiae deletion strains, locus YML016C, strain PPZ1, stronger effect = lower value
[51] = S. cerevisiae deletion strains, locus YML032C, strain rad52, stronger effect = lower value
[52] = S. cerevisiae deletion strains, locus YML124C, strain tub3, stronger effect = lower value
[53] = S. cerevisiae deletion strains, locus YMR078C, strain ctf18, stronger effect = lower value
[54] = S. cerevisiae deletion strains, locus YMR223W, strain ubp8, stronger effect = lower value
[55] = S. cerevisiae deletion strains, locus YMR307W, strain GAS1, stronger effect = lower value
[56] = S. cerevisiae deletion strains, locus YNL067W, strain RPL9B, stronger effect = lower value
[57] = S. cerevisiae deletion strains, locus YNL128W, strain TEP1, stronger effect = lower value
[58] = S. cerevisiae deletion strains, locus YNL183C, strain NPR1, stronger effect = lower value
[59] = S. cerevisiae deletion strains, locus YNL233W, strain BNI4, stronger effect = lower value
[60] = S. cerevisiae deletion strains, locus YNL250W, strain rad50, stronger effect = lower value
[61] = S. cerevisiae deletion strains, locus YNL271C, strain bni1, stronger effect = lower value
[62] = S. cerevisiae deletion strains, locus YNL298W, strain CLA4, stronger effect = lower value
[63] = S. cerevisiae deletion strains, locus YNL307C, strain MCK1, stronger effect = lower value
[64] = S. cerevisiae deletion strains, locus YNL322C, strain KRE1, stronger effect = lower value
[65] = S. cerevisiae deletion strains, locus YNR052C, strain pop2, stronger effect = lower value
[66] = S. cerevisiae deletion strains, locus YOL012C, strain htz1
[67] = S. cerevisiae deletion strains, locus YOL147C, strain pex11, stronger effect = lower value
[68] = S. cerevisiae deletion strains, locus YOR061W, strain CKA2, stronger effect = lower value
[69] = S. cerevisiae deletion strains, locus YOR069W, strain VPS5, stronger effect = lower value
[70] = S. cerevisiae deletion strains, locus YOR136W, strain idh2, stronger effect = lower value
[71] = S. cerevisiae deletion strains, locus YOR144C, strain elg1, stronger effect = lower value
[72] = S. cerevisiae deletion strains, locus YOR184W, strain ser1, stronger effect = lower value
[73] = S. cerevisiae deletion strains, locus YOR231W, strain MKK1, stronger effect = lower value
[74] = S. cerevisiae deletion strains, locus YOR316C, strain cot1, stronger effect = lower value
[75] = S. cerevisiae deletion strains, locus YPL256C, strain CLN2, stronger effect = lower value
[76] = S. cerevisiae deletion strains, locus YPR119W, strain clb2, stronger effect = lower value
[77] = S. cerevisiae deletion strains, locus YPR141C, strain kar3, stronger effect = lower value
[78] = S. cerevisiae deletion strains, locus YPR163C, strain tif3, stronger effect = lower value
[79] = S. cerevisiae deletion strains, locus YPR167C, strain met16, stronger effect = lower value
[80] = S. cerevisiae deletion strains, strain wtn01, stronger effect = lower value

Measured: normalized growth

CC(C)=CCCC1(C)C=Cc2c(O)c3c(c(CC=C(C)C)c2O1)OC12C(CC4CC1C(C)(C)OC2(C/C=C(/C)C(=O)O)C4O)C3=O (stereo not drawn)
inactive: S. cerevisiae deletion strains, locus YAL013W, strain DEP1, stronger effect = lower value 1.01 | [1] 1.07 | [2] 0.959 | [3] 0.994 | [4] 0.961 | [5] 1.01 | [6] 0.978 | [7] 0.997 | [8] 0.947 | [9] 0.96 | [10] 0.851 | [11] 0.988 | [12] 0.99 | [13] 1.02 | S. cerevisiae deletion strains, locus YEL061C, strain CIN8, stronger effect = lower value 0.989 | [14] 0.981 | [15] 1.04 | [16] 1.01 | [17] 1.01 | [18] 0.993 | [19] 0.994 | [20] 1.06 | S. cerevisiae deletion strains, locus YGR229C, strain SMI1, stronger effect = lower value 0.988 | [21] 1.17 | [22] 1.01 and 0.984 | [23] 0.981 | [24] 0.985 | [25] 1 | [26] 1.02 | [27] 1.01 | [28] 0.97 | [29] 1.07 | [30] 0.992 | [31] 0.997 | [32] 0.884 and 1.01 | [33] 0.993 | [34] 0.995 | [35] 0.972 | [36] 0.935 | [37] 1.02 | [38] 0.996 | [39] 1.02 | [40] 1.02 | S. cerevisiae deletion strains, locus YKL190W, strain CNB1, stronger effect = lower value 0.988 | [41] 0.961 | [42] 0.774 | [43] 0.98 | [44] 1.01 | [45] 0.92 | [46] 0.93 | [47] 1.01 | S. cerevisiae deletion strains, locus YLR342W, strain FKS1 (second series), stronger effect = lower value 0.96 | [48] 1.03 | [49] 0.936 | [50] 0.987 | [51] 0.978 | [52] 1.01 | [53] 0.997 | [54] 0.991 | [55] 0.95 | [56] 0.996 | [57] 0.967 | S. cerevisiae deletion strains, locus YNL153C, strain GIM3, stronger effect = lower value 1.04 | [58] 0.936 | [59] 1.06 | [60] 0.993 | [61] 0.99 | [62] 0.986 | [63] 0.942 | [64] 1 | [65] 1 | [66] 1.58 | [67] 1 | [68] 0.967 | [69] 0.988 | [70] 1.01 | [71] 1 | [72] 0.903 | [73] 0.963 | [74] 0.994 | [75] 0.957 | [76] 0.994 | [77] 0.991 | [78] 0.967 | [79] 1.02 | [80] 0.972 | S. cerevisiae strains, strain wild type, stronger effect = lower value 0.968

CC(C)=CCCC1(C)C=Cc2c(O)c3c(c(CC=C(C)C)c2O1)OC12C(=CC4CC1C(C)(C)OC2(C/C=C(/C)C(=O)O)C4O)C3=O (stereo not drawn)
inactive: [1] 1.02 | [2] 0.947 | [3] 0.946 | [4] 0.953 | [5] 1.03 | [6] 0.944 | S. cerevisiae deletion strains, locus YDL134C, strain PPH21, stronger effect = lower value 0.949 | [7] 0.955 | [8] 0.945 | [9] 0.929 | [10] 0.862 | [11] 0.931 | [12] 0.942 | [14] 0.952 | [15] 1.01 | [16] 0.995 | [17] 0.967 | [19] 0.946 | S. cerevisiae deletion strains, locus YGR078C, strain PAC10, stronger effect = lower value 1.01 | [20] 1 | [21] 1.06 | [22] 0.983 and 0.976 | [23] 0.944 | [24] 0.971 | [25] 0.958 | [26] 0.955 | [27] 0.938 | [28] 0.924 | [29] 1.06 | [30] 0.936 | [31] 0.966 | [32] 0.938 and 0.988 | [33] 0.976 | [34] 0.99 | [35] 0.929 | S. cerevisiae deletion strains, locus YJR043C, strain POL32, stronger effect = lower value 0.963 | [36] 0.949 | [37] 0.953 | [38] 0.98 | [39] 0.962 | [40] 0.962 | [42] 0.883 | [43] 0.931 | [44] 0.966 | [45] 0.911 | [47] 0.991 | [48] 0.964 | [50] 0.963 | [51] 0.945 | [52] 0.952 | [53] 0.967 | [54] 0.956 | S. cerevisiae deletion strains, locus YMR263W, strain SAP30, stronger effect = lower value 0.971 | [55] 1.03 | [56] 0.985 | [57] 0.921 | [58] 0.917 | [59] 1.02 | [60] 0.951 | [61] 0.947 | [62] 0.955 | [64] 0.986 | [65] 0.961 | [66] 0.366 | [67] 0.97 | [68] 0.924 | [69] 0.979 | [70] 0.962 | [71] 0.966 | [73] 0.942 | [74] 0.956 | S. cerevisiae deletion strains, locus YPL055C, strain LGE1, stronger effect = lower value 0.949 | S. cerevisiae deletion strains, locus YPL241C, strain CIN2, stronger effect = lower value 0.98 | [75] 0.955 | [76] 0.966 | [77] 0.954 | [79] 0.984 | [80] 0.911
active: [13] 0.917 | [18] 0.925 | [41] 0.849 | [46] 0.883 | [49] 0.787 | [63] 0.72 | [72] 0.803 | [78] 0.909
